Screening data from PubChem.
Pin1 inh: qHTS Assay to Find Inhibitors of Pin1 | Pin1 FP peptide displacement, HiFluor488, 10 min | AID 504891, 2011 | Peptidyl-prolyl cis-trans isomerase NIMA-interacting 1 (Homo sapiens), Q13526 | 390,000 compounds, 0.009% hits | Potency, µM (highest dose often 115 µM), inactives show at the top dose activity, negative = inhibition, most hits filed as inhibitors; active = well fitted inhibition curve with a large enough effect in the polarisation, with a control signal flat, not every such curve was filed as active; inconclusive = small, poorly fitted or top-dose-only effect, or effect the other way, or a change in a side signal; inactive = no such curve, though single readings can be large or run the other way; the % refers to the polarisation; note: % is set by controls: 0 for no effect and ±100 for the full control effect
Nrf2 activator: qHTS of Nrf2 Activators. AREc32 ARE-luciferase reporter (MCF7-derived line), luminescence, 24 h. Potency, µM (doses to about 46.1 µM), for the others: top-dose activation, most hits filed as activators. 410,000 compounds, 0.31% hits. AID 624171, 2012; note: % of control where 0% means no effect; nearly all actives have a fitted effect of over 65% in size
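AREc32 cells carrying an ARE-driven firefly luciferase, 1000 cells/well in OPTI-MEM with 5% FBS, dosed after overnight attachment and incubated 24 hr at 37 deg C. Steady-Glo luminescence read after 30 min at RT.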
Nrf2 inh: Nrf2 qHTS screen for inhibitors; A549 ARE-Fluc reporter, luciferase luminescence, 18-24 h; Potency, µM (titrated, usually from 46 µM), inactives show at the top dose activity change, negative = inhibition, hits mostly inhibitors; 360,000 compounds, 2.1% hits; AID 504444, 2011; note: % is set by controls: 0 for no effect and ±100 for the full control effect; nearly all actives have a fitted effect of over 60% in size
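Cells were seeded and rested 2 h, then exposed to compounds for 18-24 h. CellTiter-Fluor was read first as a viability measure. BugLite was added 15 min before the final luminescent read of ARE-luciferase activity in A549 cells.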
A549 tox-1: Nrf2 qHTS screen for inhibitors: counterscreen for cytotoxicity. A549 ARE-Fluc cells, CellTiter-Fluor viability, 18-24 h. AID 504648, 2011. Potency, µM (doses to about 46 µM), without a hit: at the highest dose activity change, negative = cytotoxicity, most hits filed as inhibitors. 390,000 compounds, 0.16% hits; note: % is set by controls: 0 for no effect and ±100 for the full control effect
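Cytotoxicity counterscreen: CellTiter-Fluor fluorescence was measured in A549 ARE_Fluc cells after 18-24 h of compound exposure in a concentration series. The subsequent BugLite luminescent read reports ARE-luciferase activity.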
FLuc enzyme inh: Nrf2 qHTS screen for inhibitors: Purified Fluc Biochemical Counterscreen for Hit Validation; purified firefly luciferase, luminescence inhibition; 1,400 compounds, 4% hits; AID 720522, 2013; shares compounds with Nrf2 inh; Potency, µM (titrated, usually from 57.5 µM), inactives show top-dose activity change, negative = inhibition, most hits filed as inhibitors; note: % is set by controls: 0 for no effect and ±100 for the full control effect; nearly all actives have a fitted effect of over 65% in size
Target sequence (P08659 whole entry, looked up): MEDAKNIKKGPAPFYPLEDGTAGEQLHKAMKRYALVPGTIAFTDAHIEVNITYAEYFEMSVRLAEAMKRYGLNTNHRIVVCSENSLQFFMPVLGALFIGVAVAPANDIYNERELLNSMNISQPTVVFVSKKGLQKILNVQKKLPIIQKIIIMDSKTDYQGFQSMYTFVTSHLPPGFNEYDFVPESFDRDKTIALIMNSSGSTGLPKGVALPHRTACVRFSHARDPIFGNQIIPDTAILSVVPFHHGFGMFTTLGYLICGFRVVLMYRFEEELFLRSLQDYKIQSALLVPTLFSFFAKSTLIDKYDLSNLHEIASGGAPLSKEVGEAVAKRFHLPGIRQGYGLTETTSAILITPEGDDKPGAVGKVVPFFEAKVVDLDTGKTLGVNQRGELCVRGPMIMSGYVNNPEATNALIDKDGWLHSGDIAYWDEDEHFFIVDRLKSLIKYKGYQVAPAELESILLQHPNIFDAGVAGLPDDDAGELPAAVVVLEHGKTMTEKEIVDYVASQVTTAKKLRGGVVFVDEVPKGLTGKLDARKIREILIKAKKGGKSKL
A549 tox-2: Nrf2 qHTS screen for inhibitors: A549 ARE-Fluc Cytotoxicity Counterscreen for Hit Validation | 1,400 compounds, 2% hits | shares compounds with Nrf2 inh | Potency, µM (highest dose often 46.1 µM), without a hit: at the highest dose activity change, negative = cytotoxicity, actives largely listed as inhibitors | A549 ARE-Fluc cells, cytotoxicity counterscreen;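 note: cells exposed to compounds for 18 to 24 hours; % is set by controls: 0 for no effect and ±100 for the full control effect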
Nrf2 ARE inh: Nrf2 qHTS screen for inhibitors: Nrf2 A549 ARE-Fluc Confirmation Assay for Hit Validation | shares compounds with Nrf2 inh | A549 ARE-firefly luciferase reporter, luminescence | Potency, µM (doses to about 46.1 µM), without a hit: at the top dose activity change, negative = inhibition, hits mostly inhibitors | 1,400 compounds, 74% hits; note: % is set by controls: 0 for no effect and ±100 for the full control effect; nearly all actives have a fitted effect of over 65% in size
Numbers without * were called inactive; u = inconclusive; x = no result given. An excerpt weighted towards active compounds, which were near 2.2% of everything screened. Unless noted, calls come from the whole dose curve; as a rule, active = well fitted curve in the direction sought with a large enough effect; inconclusive = small, poorly fitted or top-dose-only effect, or another doubt; inactive = no such curve, though single readings can be large; an effect the other way counts as inactive or inconclusive. Potency is the fitted concentration of half-maximal effect.

SMILES	Pin1 inh	Nrf2 activator	Nrf2 inh	A549 tox-1	FLuc enzyme inh	A549 tox-2	Nrf2 ARE inh
N=c1ccn(Cc2ccc(Cl)cc2)cc1	1%	0%	x	u	x	x	x
CCCCCCCCCn1ccc(=N)cc1	2%	4%	3.3µM*	u	3%	-24%	8.2µM*
CC(=O)Nc1ccc(S(=O)(=O)NCCSCc2ccc(Cl)cc2Cl)cc1	14%	-1%	9.2µM*	-4%	2%	-4%	10µM*
CCCCCCCCOC(=O)C1=C(C)Nc2nnnn2C1c1cccs1 (stereo not drawn)	u	-2%	u	-12%	x	x	x
CN(C)c1ccc(-c2nn3c(-c4cc(-c5ccccc5)n[nH]4)nnc3s2)cc1	6%	x	1%	2%	x	x	x
Cc1oc(-c2ccc(Cl)cc2)nc1CS(=O)CC(=O)NCCCN1CCN(Cc2ccccc2)CC1 (stereo not drawn)	-1%	3%	5.8µM*	-4%	3%	-14%	12µM*
COc1ccc2c(c1)CCc1c(C(=O)Nc3c(C)nn(Cc4ccc(Cl)cc4)c3C)noc1-2	0%	0%	-13%	-2%	x	x	x
CNc1c(Br)cc(C(O)C2=CCc3ccccc32)cc1Br (stereo not drawn)	x	x	x	x	1%	-16%	4.6µM*
CCN(Cc1cccs1)c1ncnc2ccc(-c3ccc4c(c3)OCO4)cc12	-2%	x	-30%	1%	x	x	x
CCc1nc(N)nc(N)c1-c1ccc(Cl)c([N+](=O)[O-])c1	-1%	8%	0.37µM*	-1%	1%	-5%	0.92µM*
CCCC1O[C@@H]2CC3C4CCC5=CC(=O)C=C[C@]5(C)C4C(OC(C)=O)C[C@]3(C)[C@]2(C(=O)COC(C)=O)O1 (stereo partly drawn)	-2%	0%	-27%	-19%	x	x	x
CC(C)(C)c1ccc(S(=O)(=O)Nc2ccc(Cc3ccncc3)cc2)cc1	13%	5%	9.2µM*	u	-3%	u	0.021µM*
CCCn1c(CN2CCN(c3ccc(OC)cc3)CC2)nc2c1c(=O)[nH]c(=O)n2C	-3%	-2%	14%	-3%	x	x	x
CC[n+]1c(/C=C/N(C)c2ccccc2)oc2ccc(F)cc21	u	7%	6.5µM*	-23%	2%	-13%	5.8µM*
CCn1c(=O)c2cc(C(=O)N3CCN(c4cccc(OC)c4)CC3)sc2c2ccccc21	2%	5%	u	3%	x	x	x
CC(=O)OCC(NC(=O)C(COCc1ccccc1)NC(=O)OC(C)(C)C)C1OC(n2ccc(=O)[nH]c2=O)C(OC(C)=O)C1OC(C)=O (stereo not drawn)	-4%	x	0%	-2%	x	x	x
COc1cccc(C2=Nn3c(nnc3-c3cc(OC)cc(OC)c3)SC2)c1	73%	x	u	-9%	x	x	x
O=C(Nc1nc(-c2ccccc2)cs1)C1c2ccccc2Oc2ccccc21	12%	1%	-2%	-4%	x	x	x
CC(C)c1nn2c(=O)cc(COC(=O)c3ccccc3NC(=O)c3cccc(Cl)c3)nc2s1	-7%	-1%	x	2%	x	x	x
O=C(COC(=O)c1ccc[nH]c1=O)Nc1ccc(N2CCCCC2)cc1	-1%	-3%	2.3µM*	-1%	11µM*	-1%	4.1µM*
CCOC(=O)N1CCc2c(sc(NC(=O)c3ccc(S(=O)(=O)N4CCCC4)cc3)c2C#N)C1	u	1%	7.3µM*	-28%	-28%	-29%	7.3µM*
CC1=C(C(=O)NC2CCCc3c2cnn3-c2cccc(C)c2C)OCCO1 (stereo not drawn)	-3%	0%	7.3µM*	-7%	2%	-3%	12µM*
O=S(=O)(Nc1cccnc1)c1cccc2ccccc12	-8%	x	-21%	-9%	x	x	x
Cc1ccc(CCNS(=O)(=O)c2c(C)nc3sc(C)c(C)n3c2=O)cc1	2%	-1%	9%	6%	x	x	x
COc1ccc(-c2noc(CCCCC(=O)N3CCN(c4cc(C)ccc4C)CC3)n2)cc1	6%	-1%	3.7µM*	-22%	-21%	-9%	7.3µM*
c1ccc2c(c1)OCC(CNc1ncnc3sccc13)O2 (stereo not drawn)	6%	6%	1.5µM*	-5%	-23%	-4%	1.2µM*
